Shown are actives, neighbours in structure and some others; about 1% of the full set was active somewhere.
EBV gp42 inh: Epstein-Barr virus gp42 inhibitors, primary screen, biochemical, uHTS, fluorescence polarization; Glycoprotein 42 (Epstein-Barr virus (strain AG876)), Q1HVG2; Fluorescence polarization binding assay, mP read-out; inhibition, % (tested at 21.74 µM); 220,000 compounds, 0.42% hits; AID 1085, 2008; in the data active = inhibition above about 50%
Target sequence (Q1HVG2 whole entry, looked up): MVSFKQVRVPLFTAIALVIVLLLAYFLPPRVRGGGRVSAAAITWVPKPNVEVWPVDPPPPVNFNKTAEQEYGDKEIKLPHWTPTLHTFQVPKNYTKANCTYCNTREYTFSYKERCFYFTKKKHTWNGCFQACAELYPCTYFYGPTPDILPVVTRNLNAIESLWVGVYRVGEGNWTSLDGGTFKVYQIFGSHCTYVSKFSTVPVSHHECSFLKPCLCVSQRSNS
MEX-5 binding: MEX-5 zinc finger RNA-binding disruptors – biochemical, C. elegans, fluorescence polarization, MLPCN library, primary screen. Zinc finger protein mex-5 (Caenorhabditis elegans), Q9XUB2. MEX-5/FITC-TCR2 RNA binding; stronger effect = lower value. activity score (negative = inhibition of binding), % at 10 µM. 300,000 compounds, 0.38% hits. AID 1832, 2009;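 active = inhibition past about -25% in most replicates, and total fluorescence under double the plate's negative control median, limit read from the data; inconclusive = replicates evenly split on the limit, or fluorescence at least double controls; inactive = too little inhibition in most replicates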;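 note: 0% = DMSO and -100% = 5 µM competing unlabeled TCR2 RNA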
EBNA-1 inh: EBNA-1 DNA-binding inhibitors, primary screen, biochemical, fluorescence polarization; inhibition, % at 14.8 µM; 300,000 compounds, 0.34% hits; AID 1950, 2009; in the data active = inhibition above about 28%
ZTA DNA inh: ZTA (EBV) inhibition in EBNA-1 counter-screen | ZTA-DNA binding, fluorescence polarization | inhibition, % at 11 µM | 320,000 compounds, 0.15% hits | AID 2234; in the data active = inhibition above about 33%
Target sequence (P03206 whole entry, looked up): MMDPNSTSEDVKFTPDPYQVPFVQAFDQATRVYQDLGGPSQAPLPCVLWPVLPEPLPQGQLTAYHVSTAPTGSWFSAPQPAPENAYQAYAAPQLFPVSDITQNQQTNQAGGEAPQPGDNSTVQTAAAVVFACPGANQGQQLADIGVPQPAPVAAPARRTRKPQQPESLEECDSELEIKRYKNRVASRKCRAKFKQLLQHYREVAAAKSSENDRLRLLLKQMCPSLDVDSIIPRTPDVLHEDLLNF
Starred values were filed as active, the others as inactive; ? = inconclusive; . = no result shown; + = active, no number.

SMILES | EBV gp42 inh | MEX-5 binding | EBNA-1 inh | ZTA DNA inh
O=C(NCC1COCCO1)c1cc(COc2ccc(F)cc2F)on1 (stereo not given) | . | 2 | 7 | -1
O=C(Oc1ccc2c(c1)O/C(=C\c1ccncc1)C2=O)c1cccs1 | 12 | -5 | -12 | 7
O=C(CCC(F)(F)F)N1CCCC(N2CCN(c3cccc(Cl)c3)CC2)C1 (stereo not given) | . | 1 | -6 | -15
O=C(c1ccco1)[C@@H]1[C@@H]2C(=O)N(c3ccccc3)C(=O)[C@@H]2C2c3ccccc3C=CN21 (stereo not given in full) | . | -30* | -7 | -13
O=c1oc2ccc(Cl)cc2nc1/C=C(\O)c1cccs1 | -107 | -67* | 11 | -9
COC(=O)CCCC1=CC2=CC(=O)C(C)(OC(=O)C3CCCC3)C(=O)C2=CO1 (stereo not given) | 11 | -27* | 7 | 0
COc1cc(/C=C2\SC(=O)N(Cc3ccc(F)cc3)C2=O)cc([N+](=O)[O-])c1O | 58* | -1 | . | .
COc1ccc(CNC(=O)C[C@H]2C(=O)N(CCc3ccccc3)C[C@@H]2Cc2ccccc2)cc1 | . | 2 | -3 | 5
C=CCn1c(Cc2nc3ccccc3[nH]2)n[nH]c1=S | -16 | -51* | 1 | 4
CCn1c(=O)c(-c2cc(=O)[nH][nH]2)c(O)c2ccccc21 | -6 | -9 | 0 | -10
Cc1c(CCO)c(=O)[nH]n1S(=O)(=O)c1ccc([N+](=O)[O-])cc1 | . | -1 | 10 | 18
Cc1cccc(NC(=O)Cn2nc(-c3cccs3)ccc2=O)c1C | . | 0 | 3 | -13
COc1ccc(O)c(/C=N/NC(=O)CCC(=O)Nc2cccc(C)c2)c1 | . | -2 | 8 | 19
COc1ccccc1N(C(=O)c1ccco1)C(C(=O)NC1CCCC1)c1ccncc1 (stereo not given) | . | 0 | 9 | 0
CN1C(=O)[C@@H]2C[C@@]3([C@@]45C[C@H]6C(=O)N(C)[C@@H](Cc7ccccc7)C(=O)N6[C@@H]4Nc4ccccc45)c4ccccc4N[C@H]3N2C(=O)[C@@H]1Cc1ccccc1 | . | 0 | 7 | -9
O=C(CSC1=NS(=O)(=O)c2cc(F)ccc2N1)NCCc1ccccc1 | . | 1 | 10 | 4
CCc1nn2c(=O)cc(COc3ccc(/C=C4\C(=N)N5N=C(C)SC5=NC4=O)cc3)nc2s1 | 73* | -3 | 8 | 10
Nc1nnc2c(n1)CCCC2 | 6 | -32* | -2 | -1
CCOC(=O)Cn1c(=O)c(-c2cc(Br)ccc2N)nc2ccccc21 | 60* | -38* | -2 | 4
N#C/C(=C\C1=C(N2CCOCC2)C(=C/c2cccc([N+](=O)[O-])c2)/CC1)C(=O)Nc1ccccc1F | 86* | . | -9 | -1
Cc1ccc(C(=O)Nc2ccc(C(=O)N/N=C/c3ccc(C)o3)cc2)cc1 | . | 1 | -11 | -9
CCCNC(=S)N1CCN(C(c2ccccc2)c2ccccc2)CC1 | -8 | 3 | -6 | 1
CN(C)c1ccc(N=Cc2ccco2)cc1 | -1 | . | + | +
Cc1cc(=O)[nH]c(N/N=C/c2ccc(O)c(O)c2)n1 | . | -42* | -11 | -8
CN(C(=O)C(=O)c1cn(CC(=O)N2CCCC2)c2ccccc12)C1CCCCC1 | . | -1 | -2 | -10
SMILES | EBV gp42 inh | MEX-5 binding | EBNA-1 inh | ZTA DNA inh
Cn1cc(/C=C2\SC(=S)N(NC(=O)c3cccc(Cl)c3)C2=O)c2ccccc21 | 165* | . | . | .
CN(C)C1=NCCN1CCC1CCCCC1 | . | . | -15 | -2
Cc1ccc(C)c(S(=O)(=O)N2CCN(C(=O)Cn3[nH]c(=O)c4ccccc4c3=O)CC2)c1 | . | 4 | -8 | -31
O=C(Nc1ccccc1)Nc1nccs1 | -10 | 1 | 0 | 7
Cc1ccccc1NC(=O)Cc1nc(COC(=O)c2cc([N+](=O)[O-])ccc2N)cs1 | . | 1 | 13 | 14
COc1cccc(/C=N/N2CCOCC2)c1O | 6 | 1 | 7 | -4
CCOC(=O)c1c(C)[nH]c(C)c1S(=O)(=O)N(C)CC(=O)Nc1cccc(C)n1 | . | -1 | -10 | 2
O=C(O)c1ccc(NC(=O)c2ccccc2NC(=O)c2cccc(Br)c2)cc1 | . | 0 | -7 | -17
Cc1cccn2c(=O)c3cc(C#N)c(=NC(=O)c4cccs4)n(CCCOC(C)C)c3nc12 | -4 | -45* | 8 | -19
O=C(N/N=C1/C(=O)c2cccc3cccc1c23)c1ccc(Cl)cc1 | 67* | 1 | 1 | -3
Cc1nnc(N2C(=O)C(O)=C(C(=O)c3ccco3)C2c2cccc3ccccc23)s1 (stereo not given) | 41 | -8 | 3 | -3
CC1CCCCC1NC(=O)CN1C(=O)c2cccc(N)c2C1=O (stereo not given) | 79* | -8 | . | .
Cc1cc(Cl)cc(Cl)c1OCCN1CCCC1 | . | 2 | 6 | 7
O=S(=O)(O)c1cccc2c(N=Nc3ccc(O)c4ncccc34)cccc12 | . | -92* | 27 | 28
CC1CCC(=O)N(CCOc2ccccc2)CC1 (stereo not given) | . | -1 | 0 | -2
CC1=Nc2cccc3cccc(c23)N1C | -18 | -29* | -2 | -8
NC(=O)c1c(NC(=O)Cn2nc(C(=O)O)c3ccccc3c2=O)sc2c1CCCC2 | 53* | 2 | 11 | 2
COc1ccc(CCN(Cc2nc3ccccc3c(=O)[nH]2)C(=O)c2ccco2)cc1OC | 98* | 0 | -12 | -7
O=S(=O)(Nc1ccc(O)c2ccccc12)c1cccs1 | . | -13 | -2 | 10
Nc1ccc2nc(SCC(=O)Nc3ccc(N4CCOCC4)c(Cl)c3)sc2c1 | -49 | 2 | -4 | -1
N#C/C(=C\C1=C(N2CCOCC2)C(=C\c2ccc(Cl)cc2)/CC1)C(=O)Nc1ccccc1F | 124* | -3 | 8 | 5
COc1ccc(C(=O)N=c2c(C#N)cc3c(=O)n4cccc(C)c4nc3n2Cc2ccco2)cc1 | 22 | -41* | . | .
CCCCn1c(N)c(N(Cc2ccccc2OC)C(=O)CCC(C)C)c(=O)[nH]c1=O | . | 0 | -3 | 6
CSc1nnc(N2C(=O)C(O)=C(C(=O)c3ccco3)C2c2ccccc2)s1 (stereo not given) | . | -40* | 12 | 13
O=C1C2CC=C(Cl)CC2C(=O)N1CC1Cc2ccccc2CO1 (stereo not given) | 44 | -26* | -4 | 4
SMILES | EBV gp42 inh | MEX-5 binding | EBNA-1 inh | ZTA DNA inh
O=[N+]([O-])c1ccc(-c2cn(-c3ccc(Cl)cc3)c(=S)[nH]2)cc1 | 54* | 2 | -4 | -1
Cc1cc(C(=O)OCC(=O)NC2(C#N)CCCCC2)c(C)o1 | . | . | . | 0
O=C1CCC/C(=N/NC(=O)c2sc3ccccc3c2Cl)C1 | -71 | -27* | -2 | 10
Cc1nc(S/C(=C/c2ccc(-c3ccc(C(=O)O)cc3)o2)C(=O)O)n[nH]1 | -20 | -80* | -6 | 12
CCCN1CCN(S(=O)(=O)c2ccc(-n3cnnn3)cc2)CC1 | . | 2 | 0 | 5
Fc1ccc(C2=CC(c3ccc(Br)o3)n3ncnc3N2)cc1 (stereo not given) | 62* | . | 0 | -28

Compound activity (PubChem BioAssay)
